Records with an inconclusive call do not appear. A number with no mark means an inactive call. The source made the active and inactive calls. The call rests on the fitted dose curve; in most records, active means well fitted cell-killing curve with a large enough effect; inconclusive means small, poorly fitted or top-dose-only effect, or effect the other way; inactive means no such curve, though single readings can be large or run the other way.

Test [1] in a line: Viability qHTS for spleen associated tyrosine kinase inhibitor (SYKi) naive MV4-11 cells (AID 1963823). Further: nearly all actives have a fitted effect of over 40% in size. Conditions: MV4-11 AML viability, CellTiter-Glo luminescence, 72 h; series mostly up to 45 µM. In outline:
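SYKi-naive MV4-11 AML cells, 500 per well, were exposed to library compounds for 72 hr at 37 C, 5% CO2. Viability was then read by CellTiter-Glo luminescence after 10 min at room temperature.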

A short description of test [2]: Viability qHTS for spleen associated tyrosine kinase inhibitor (SYKi) drug resistant MV4-11 cells (AID 1963824). Further: nearly all actives have a fitted effect of over 35% in size. Particulars: SYKi-resistant MV4-11 viability, CellTiter-Glo, 72 h; series mostly up to 45 µM. The procedure, abridged:
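CellTiter-Glo luminescence, read 10 min after reagent addition, reports viability after a 72 hr compound exposure. Cells are an MV4-11 line made resistant to SYK inhibition, seeded at 500 per well onto compound-containing plates.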
A general note: qHTS replaces the single test concentration by a dilution series.
Potency means the concentration at half of the fitted maximal effect.

As to `CC1(C)CC2C3=CCC4C5(C)CCC(OC6OC(C(=O)O)C(O)C(O)C6OC6OC(CO)C(O)C(O)C6OC6OC(CO)C(O)C(O)C6O)C(C)(CO)C5CCC4(C)C3(C)CCC2(C)C(OC2OCC(O)C(OC3OC(CO)C(O)C(O)C3O)C2O)C1O` (centres undefined), in test [1], the viability (% of control) is 96.2% [at 9.25 µM]. Also, the viability, % of control in test [2] is 112% [at 9.25 µM].

For `CCOC(=O)C1=Cc2ccc(C(F)(F)C(F)(F)F)cc2N=C(N)C1`, the Potency in test [1] and in test [2] was 20.6 µM (active) each time.

For the molecule `C=C1C(=O)O[C@@H]2[C@H]1CC(=O)[C@H](C)[C@@](O)(C(=O)/C=C/C)[C@H]2OC(=O)C(C)CC` (some centres undefined), the Potency in test [1] was 0.36 µM (active); in test [2], 0.508 µM (active).

Consider `N#C/C(=C\c1ccc(O)c(O)c1)C(=O)NCCCc1ccccc1`, for which the Potency in test [1] and in test [2] was 8.2 µM (active) each time.

As to `Cc1cc(-c2nncc3c(C(C)(C)C)c(OCc4ncnn4C)nn23)no1`, the Potency entry in test [1] and in test [2] was “inactive” throughout.

In the case of `C/C(=N\N=C(N)N)c1cc(NC(=O)CCCCCCCCC(=O)Nc2cc(/C(C)=N/N=C(N)N)cc(/C(C)=N/N=C(N)N)c2)cc(/C(C)=N/N=C(N)N)c1`, the Potency in test [1] is 18.4 µM (active); in test [2], 9.2 µM (active).

Turning to `CN[C@H](C(=O)N[C@H](C(=O)N(C)[C@H](/C=C(\C)C(=O)O)C(C)C)C(C)(C)C)C(C)(C)c1ccccc1`, the Potency entry in test [1] and in test [2] was “inactive” each time.

Take `CC1CCC2C(C(=O)O)=COC(O[C@@H]3O[C@H](CO)[C@@H](O)[C@H](O)[C@H]3O)C12` (some centres undefined): the Potency result in test [1] is “inactive”. The Potency in test [2] was 16.1 µM (active).

As for `CC(C)c1nc(N(C)S(C)(=O)=O)nc(-c2ccc(F)cc2)c1/C=C/[C@@H](O)C[C@@H](O)CC(=O)O`, the Potency is 8.2 µM (active) in test [1] and 2.91 µM (active) in test [2].

Take `CC(C)=CCC/C(C)=C/CCC1(C)Oc2c(c(O)cc3c2CN(C(CCC(=O)O)C(=O)O)C3=O)CC1O` (centres undefined): the Potency result in test [1] and in test [2] was “inactive” in each case.

Turning to `NC[C@@H]1O[C@@H](O[C@@H]2[C@@H](O[C@@H]3O[C@H](CO)[C@@H](O)[C@H]3O)[C@H](O)[C@@H](N)C[C@H]2N)[C@@H](N)[C@H](O)[C@H]1O`, the viability (% of control) in test [1] was 88.1% [at 9.25 µM]. For the same molecule, the viability, % of control in test [2] is 93.2% [at 9.25 µM].

With `CC(=O)OC1C(CO)OC(O[C@H]2[C@H](OC(=O)[C@]34CCC(C)(C)C[C@H]3C3=CCC5[C@@]6(C)CC[C@H](O[C@@H]7O[C@H](C(=O)O)[C@@H](O)[C@H](O[C@@H]8OC[C@@H](O)[C@H](O)[C@H]8O)[C@H]7O[C@@H]7O[C@H](CO)[C@H](O)[C@H](O)[C@H]7O)[C@@](C)(C=O)C6CC[C@@]5(C)[C@]3(C)C[C@H]4O)O[C@H](C)[C@H](OC3OC(C)C(OC4OCC(O)C(O)C4O)C(O)C3O)[C@@H]2O)C(O)C1O` (some centres undefined), the viability (% of control) in test [1] was 87.3% [at 9.25 µM]. The viability, % of control in test [2] is 100% [at 9.25 µM].

As for `Cc1ccc(C(=O)N(CCCN)C(c2oc3cc(Cl)ccc3c(=O)c2Cc2ccccc2)C(C)C)cc1` (centres undefined), the Potency entry in test [1] and in test [2] was “inactive” in each case.

As for `C=CCN(/C=C1\C(=O)OC(COC)C2(C)C1=C(O)C(=O)C1=C2C(OC(C)=O)CC2(C)C(=O)CCC12)CC=C` (centres undefined), the Potency is 13 µM (active) in test [1] and 20.6 µM (active) in test [2].

With `CC(C)c1cc(C(=O)N2CC[C@@H](NC(=O)C3CC3)C2)n[nH]1`, the Potency result in test [1] and in test [2] was “inactive” throughout.

Turning to `CC(=O)C1=CCC2C3CCC4CC(O[C@@H]5O[C@H](CO)[C@@H](O[C@@H]6O[C@@H](C)[C@H](O)[C@@H](O)[C@H]6O)[C@H](O)[C@H]5O[C@@H]5O[C@H](CO)[C@@H](O)[C@H](O)[C@H]5O)CCC4(C)C3CCC12C` (some centres undefined), the Potency entry in test [1] and in test [2] was “inactive” throughout.

As to `CC1=CC2=C(C)C(=O)C(C)(O)C(O)C2CO1` (centres undefined), the Potency result in test [1] and in test [2] was “inactive” throughout.

On to `CC(C)(C)c1ccc(S(=O)(=O)NCc2ccc(C(=O)Nc3cccnc3)cc2)cc1`, for which the Potency in test [1] and in test [2] was 0.231 µM (active) each time.

As for `CC(=O)CCC1=C(C)C(O[C@@H]2O[C@H](CO)[C@@H](O)[C@H](O)[C@H]2O)C(O)CC1(C)C` (some centres undefined), the Potency result in test [1] and in test [2] was “inactive” in each case.

Regarding `C[C@@H]1C(=O)O[C@H]2C[C@]34[C@H]5C[C@@H](C(C)(C)C)[C@]36[C@@H](OC(=O)[C@H]6O)O[C@]4(C(=O)O5)[C@]21O`, the Potency entry in test [1] and in test [2] was “inactive” in each case.

Consider `COc1cccc(C(=O)NCCNc2nc3cc(C)cc(C)c3cc2C#N)c1`, for which the Potency result in test [1] and in test [2] was “inactive” throughout.

As for `CC1(C)CC[C@]2(C(=O)O)CC[C@]3(C)C(=CCC4[C@@]5(C)CC[C@H](O[C@@H]6O[C@H](CO)[C@@H](O)[C@H](O)[C@H]6O[C@@H]6O[C@H](CO)[C@@H](O)[C@H](O)[C@H]6O)[C@@](C)(CO)C5CC[C@]43C)[C@@H]2C1` (some centres undefined), the Potency result in test [1] and in test [2] was “inactive” each time.

On to `CN1CCN(S(=O)(=O)c2ccc(-c3cnc(N)c(C(=O)Nc4cccnc4)n3)cc2)CC1`, for which the results for the Potency in test [1] and in test [2] were 0.893 µM (active) and 0.796 µM (active), respectively.

As for `C[C@@H]1C(=O)O[C@H]2[C@@H](O)C34[C@H]5C[C@@H](C(C)(C)C)C36[C@@H](OC(=O)[C@@H]6O)O[C@@]4(C(=O)O5)[C@@]12O` (some centres undefined), the Potency entry in test [1] and in test [2] was “inactive” each time.

With `CC1OC(OC2C(OC3C(O[C@H]4CC[C@@]5(C)C(CC[C@]6(C)C5CC=C5C7CC(C)(C)CC(O)[C@]7(C)CC[C@]56C)C4(C)C)OC(C(=O)O)C(O)C3O)OCC(O)C2O)C(O)C(O)C1O` (some centres undefined), the viability (% of control) in test [1] is 90.6% [at 9.25 µM]. Further, the viability, % of control in test [2] is 94.4% [at 9.25 µM].

For `COc1ccc(Oc2c(Cl)cnn(-c3cc(C)cc(C)c3)c2=O)cc1`, the Potency in test [1] was 2.31 µM (active); in test [2] it was 2.06 µM (active).

Consider `CC(=O)O[C@@H]1[C@@H](O)[C@H](O[C@H]2CC[C@]34C[C@]35CC[C@]3(C)[C@@H]([C@@]6(C)CC[C@@H](C(C)(C)O)O6)[C@@H](O)C[C@@]3(C)[C@@H]5C[C@H](O[C@@H]3O[C@H](CO)[C@@H](O)[C@H](O)[C@H]3O)[C@H]4C2(C)C)OC[C@H]1O`, for which the Potency entry in test [1] and in test [2] was “inactive” throughout.
